# Experimental data published in ChEMBL document CHEMBL1201862, “PubChem BioAssay data set” (2004).
# Screen size: about 400,000 compounds; about 2,100 (0.53%) were called active. Roughly 14% stayed inconclusive and do not appear here. The sample holds actives, similar compounds and a random draw of the others, so the mix is not that of the screen. The rule behind the calls is not given here.
# Target: Ataxin-2 (Homo sapiens) (UniProt Q99700)
# Experiment: qHTS for Inhibitors of ATXN expression.
# Type: functional
# Sequence of Ataxin-2 (Homo sapiens) (Q99700 whole entry): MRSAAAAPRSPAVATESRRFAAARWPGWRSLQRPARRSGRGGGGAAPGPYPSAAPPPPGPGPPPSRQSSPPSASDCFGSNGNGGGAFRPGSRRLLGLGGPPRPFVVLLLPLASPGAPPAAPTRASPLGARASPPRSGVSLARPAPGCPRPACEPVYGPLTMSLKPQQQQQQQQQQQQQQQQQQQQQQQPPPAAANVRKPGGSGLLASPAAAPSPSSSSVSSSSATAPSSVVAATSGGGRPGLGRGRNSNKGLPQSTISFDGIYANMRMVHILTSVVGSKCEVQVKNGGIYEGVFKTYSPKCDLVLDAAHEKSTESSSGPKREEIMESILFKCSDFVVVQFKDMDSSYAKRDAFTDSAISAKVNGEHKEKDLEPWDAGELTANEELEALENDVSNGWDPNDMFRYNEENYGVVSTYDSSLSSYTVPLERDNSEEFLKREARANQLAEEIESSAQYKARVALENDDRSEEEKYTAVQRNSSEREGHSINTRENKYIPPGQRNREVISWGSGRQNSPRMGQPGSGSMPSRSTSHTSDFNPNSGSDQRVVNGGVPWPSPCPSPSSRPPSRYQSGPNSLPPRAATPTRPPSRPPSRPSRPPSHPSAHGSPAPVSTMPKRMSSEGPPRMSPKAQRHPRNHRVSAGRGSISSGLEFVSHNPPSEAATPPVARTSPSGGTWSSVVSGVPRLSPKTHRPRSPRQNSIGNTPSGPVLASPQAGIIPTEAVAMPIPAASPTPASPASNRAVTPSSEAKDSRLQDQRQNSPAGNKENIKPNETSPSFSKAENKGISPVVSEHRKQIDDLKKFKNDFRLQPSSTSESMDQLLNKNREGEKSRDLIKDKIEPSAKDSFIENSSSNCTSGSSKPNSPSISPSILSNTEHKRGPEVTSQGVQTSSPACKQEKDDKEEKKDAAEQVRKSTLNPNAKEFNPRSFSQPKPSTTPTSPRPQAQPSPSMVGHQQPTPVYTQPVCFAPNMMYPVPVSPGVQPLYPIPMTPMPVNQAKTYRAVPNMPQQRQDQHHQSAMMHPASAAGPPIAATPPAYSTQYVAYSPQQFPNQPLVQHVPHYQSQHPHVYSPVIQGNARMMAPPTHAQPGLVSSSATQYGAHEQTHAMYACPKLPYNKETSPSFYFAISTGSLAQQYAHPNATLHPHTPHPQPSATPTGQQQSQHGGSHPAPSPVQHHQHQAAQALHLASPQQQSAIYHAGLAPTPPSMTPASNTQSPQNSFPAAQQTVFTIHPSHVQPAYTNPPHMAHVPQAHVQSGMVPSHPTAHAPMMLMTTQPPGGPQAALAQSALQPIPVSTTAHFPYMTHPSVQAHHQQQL
row,SMILES,Potency
1,Cc1ccsc1/C=N/N=C/c1sccc1C,inactive
2,O=C1OCCN1C(=O)[C@H]1[C@H](c2ccc(F)cc2)C(c2cccc(Cl)c2)=NN1c1ccc(Br)cc1,inactive
3,O=C1c2cccc(NCCCNCCO)c2C(=O)c2cccc(NCCCNCCO)c21,15 µM (active)
4,O=C(Nc1ccc(Nc2ccncc2)cc1)c1ccc(Nc2ccnc3ccc([N+](=O)[O-])cc23)cc1[N+](=O)[O-],39.8 µM (active)
5,CCc1ccccc1-n1c(N)c(C(=O)OC)c2nc3ccccc3nc21,inactive
6,CCn1cc(C(=O)OCC(=O)Nc2ccc(C)c(Cl)c2)c(=O)c2ccc(C)nc21,inactive
7,OC[C@@H]1[C@@H](c2ccc(Cl)cc2)C(c2ccccc2)=NN1c1ccccc1,inactive
8,COc1cc2c(cc1OC)CN(Cc1cc(=O)oc3c(C)c(C)ccc13)CC2,inactive
9,c1ccc(-c2cc(NCCN3CCCCC3)c3ccccc3n2)cc1,20 µM (active)
10,c1ccc(CNc2nc(NCc3ccccc3)c3ccccc3n2)cc1,39.8 µM (active)
11,O=C(NC(c1ccccc1)c1ccsc1)C1CCN(CCOc2ccc(Cl)cc2Cl)CC1 (configuration not stated),39.8 µM (active)
12,CCc1ccc(NC(=O)COc2ccc(/C=C(/C#N)c3nc4ccccc4[nH]3)cc2OC)cc1,inactive
13,Cc1cc(O)c(C(=O)/C=C/c2ccccc2)c(=O)o1,inactive
14,CC1CCN(c2nc(CN3CCCCC3)nc3scc(-c4ccccc4)c23)CC1,22.4 µM (active)
15,O=C1N/C(=C/c2cccn2-c2ccccc2)C(=O)N1Cc1ccc(F)cc1,inactive
16,Cc1ccc(-n2c(N)c(C(=O)Nc3c(C)n(C)n(-c4ccccc4)c3=O)c3nc4ccccc4nc32)cc1,21.2 µM (active)
17,CN(C)c1ccc(/C=C/c2nc3ccccc3c(=O)n2CCO)cc1,inactive
18,O=[N+]([O-])c1cc([N+](=O)[O-])c2[nH]nc(-c3ccccc3)c2c1,inactive
19,CC(C)(C)c1cc(C(c2cccnc2)N2CCN(CCO)CC2)cc(C(C)(C)C)c1O (configuration not stated),25.1 µM (active)
20,COc1ccccc1N1C(=O)c2cccc3c(Cl)ccc(c23)C1=O,inactive
21,CCOC(=O)c1cc2c(=O)n3ccccc3nc2n(CC2CCCO2)/c1=N\C(=O)c1ccccc1F (configuration not stated),inactive
22,CCOC(=O)N1CCN(C(=O)c2cc3cc(C)ccc3[nH]2)CC1,inactive
23,COc1cc(/C=C/C(=O)O)ccc1OS(=O)(=O)c1cc(C)ccc1C,inactive
24,C=CCN1C(=O)[C@@H]2Cc3c([nH]c4ccccc34)C(c3cc(OC)c(OC)c(OC)c3)N2C1=S (some centres not stated),inactive
25,COc1ccccc1C1C2=C(CC(C)(C)CC2=O)N(CC(=O)O)C2=C1C(=O)CC(C)(C)C2,inactive
26,Cc1ccsc1/C=C1\Oc2cc(O)ccc2C1=O,inactive

row,SMILES,Potency
1,CC(C)CCn1c(=O)c2ccccc2n2c(S)nnc12,inactive
2,COc1cnc(-c2ccccc2)nc1Oc1ccc(Cl)cc1C,inactive
3,COc1ccc2nc3ccccc3[n+]([O-])c2c1,inactive
4,CC(Sc1nc[nH]n1)C(=O)Nc1cc(C(F)(F)F)ccc1Cl (configuration not stated),inactive
5,CCC(NC(C)C)C(O)c1ccc(O)c2[nH]c(=O)ccc12 (configuration not stated),inactive
6,C/C(=N\NC(=O)c1c[nH]c2ccccc12)c1ccccn1,inactive
7,Cc1cccc(NC(=O)c2[nH]cnc2C(=O)NCCCCCNC(=O)OC(C)(C)C)c1,20 µM (active)
8,COc1ccc(OC(C)C(=O)Nc2ccc(F)cc2F)cc1 (configuration not stated),inactive
9,Cc1ccc(C2CC(=O)Nc3cc4c(cc32)OCCO4)cc1 (configuration not stated),inactive
10,O=S(=O)(NC1CCSc2ccccc21)c1ccc(Cl)nc1 (configuration not stated),inactive
11,CC(C)c1cc(NCc2ccccn2)n2c(nc3ccccc32)c1C#N,inactive
12,Fc1ccc(-[n+]2nc(Nc3ccccc3)sc2-c2c(Cl)cccc2Cl)cc1,20 µM (active)
13,Cc1cc(C)n2nc(C(=O)OCC(=O)NC3CCS(=O)(=O)C3)nc2n1 (configuration not stated),inactive
14,O=C(Cc1ccccc1)NCc1nnc(S)n1-c1ccc(Br)cc1,inactive
15,CCOC(=O)C1CCN(C(=O)C(C)Oc2ccc(Br)cc2)CC1 (configuration not stated),inactive
16,O=C(/C=C/c1cccc([N+](=O)[O-])c1)n1cnc2ccccc21,20 µM (active)
17,Cc1ccc(CC2(OCCN(C)C)CCC(C(C)(C)C)CC2)cc1 (configuration not stated),42.3 µM (active)
18,CCOC(=O)c1sc(-c2ccc(Cl)cc2Cl)nc1O,inactive
19,O=C(NCC1CCCCC1)C1(CC2CC(c3cccc(Br)c3)=NO2)CCNCC1 (configuration not stated),35.5 µM (active)
20,C=CCOC(=O)C(=O)/C=C/c1coc2ccccc2c1=O,inactive
21,Cc1ccccc1N1C(=O)C(Cc2ccc(F)cc2)S/C1=C(\C#N)C(N)=O (configuration not stated),inactive
22,COc1cccc(C(=O)/C=C/c2ccc(OCC#N)c(OC)c2)c1,31.6 µM (active)
23,CCO/C(O)=C1\C(C)=Nc2sc(C(=O)c3ccc(C)cc3)c(N)c2C1c1ccc(C(=O)OC)cc1 (configuration not stated),inactive
24,CC(C)Nc1ccc(Nc2ccnc3cc4ccccc4cc23)cc1,31.6 µM (active)
25,O=C(Nc1nccs1)c1cccnc1O,inactive
26,CSc1nsc(SCC(=O)Nc2ccccc2C(N)=O)n1,inactive

row,SMILES,Potency
1,NC(=O)c1sc2nc(-c3ccccc3)c3c(c2c1N)CCCC3,inactive
2,CC(Oc1cccc(Cl)c1)C(=O)Nc1nc(-c2ccccn2)cs1 (configuration not stated),39.8 µM (active)
3,CCOCCCNC(=O)c1ccc2nc(-c3ccc(OC)c(OC)c3)c(-c3ccc(OC)c(OC)c3)nc2c1,inactive
4,COc1cc(CCNC2=CC(=O)c3ncccc3C2=O)ccc1O,16.8 µM (active)
5,Cc1cc(S(=O)(=O)N2CCCC2)ccc1OCC(=O)Nc1ccc(C(N)=O)cc1,inactive
6,CCc1nnc(NC(=O)CSc2nc(C)c3c(c2C#N)CCCC3)s1,inactive
7,COc1ccc(CN(C)Cc2c(O)ccc3cc(Br)ccc23)cc1OC,inactive
8,Cc1ccccc1NCC(=O)Nc1cc(S(=O)(=O)N2CCCCC2)ccc1C,inactive
9,CCOc1ccc(CNC(=O)Nc2ccccc2)cc1,inactive
10,Cc1c(C(=O)c2no[n+]([O-])c2C(=O)c2cnn(C)c2C)cnn1C,39.8 µM (active)
11,COc1cccc(CNc2nc[nH]n2)c1OCc1ccccc1F,inactive
12,COc1ccccc1NS(=O)(=O)c1ccc(C)c(NC(=O)c2c(C)noc2C)c1,inactive
13,CC1CCN(c2ccc3c(c2)S(=O)(=O)c2cc(C(=O)O)ccc2C3=O)CC1,inactive
14,COc1cc(Br)c(/C=C/c2ccc3cccc(O)c3n2)cc1OC,25.1 µM (active)
15,OCC1(CC2CCCCO2)CCN(Cc2ccccc2-c2ccco2)CC1 (configuration not stated),inactive
16,CCOc1ccc(C2C(C(=O)Nc3ccccc3)=C(C)N=c3s/c(=C/c4cccc(OCC(=O)O)c4)c(=O)n32)cc1 (configuration not stated),inactive
17,CC1(C)CC(=O)C=C(Nc2cccc(C(F)(F)F)c2)C1,inactive
18,CCN(CC)C(=O)c1cccc(-c2csc(C(C)(O)c3cccc(OC)c3)n2)c1 (configuration not stated),35.5 µM (active)
19,S=C(Nc1ccccc1)Nc1ccc2c[nH]nc2c1,inactive
20,CCN1CCN(c2cc(C)c3cc(NC(=O)c4cccc(OC)c4)ccc3n2)CC1,inactive
21,Cc1ccccc1NCc1ccc([N+](=O)[O-])s1,inactive
22,O=C(CCl)N1CCN(S(=O)(=O)c2ccc3ccccc3c2)CC1,39.8 µM (active)
23,Cc1ccn2c(NCc3ccccc3)c(-c3cccs3)nc2c1,inactive
24,O=C(OCC(=O)N1CCCC1)c1c[nH]c2ccccc12,inactive
25,COCCN=C(S)N1CCN(c2cccc(C(F)(F)F)c2)CC1,inactive
26,CN(Cc1ccccc1OCCO)CC1CCCN(CCc2ccc(Cl)cc2)C1 (configuration not stated),inactive

row,SMILES,Potency
1,Cc1cccc(/C=N/NC(=O)c2cc(Br)ccc2O)n1,inactive
2,CC(Sc1nc(-c2ccc(F)cc2)cs1)C(=O)N1c2ccccc2CC1C (configuration not stated),inactive
3,CC(=O)Nc1ccc(S(=O)(=O)N2CCN(C(=O)C3COc4ccccc4O3)CC2)cc1 (configuration not stated),inactive
4,CCCOC(=O)c1cccc(Nc2nc(-c3cccnc3)nc3ccccc23)c1,35.5 µM (active)
5,O=C(Cc1cc(O)nc(O)n1)NCCN1CCOCC1,inactive
6,Cc1ccc(-n2nc(C)c(C(=O)NCCCN3CCN(c4ccc(F)cc4)CC3)c2-n2cccc2)cc1,25.1 µM (active)
7,O=C(CSc1nc2cc(Cl)c(Cl)cc2[nH]1)c1ccc2c(c1)OCO2,inactive
8,Cc1cc2[nH]c3c4ccccc4nc(C)c3c2cc1C,28.2 µM (active)
9,COc1ccccc1CNC(=O)CCC1N=C2c3ccccc3N=C(SCc3ccc(C)cc3C)N2C1=O (configuration not stated),17.8 µM (active)
10,Cc1cc(C)c2nc3nc(C)c(C)cc3c(N)c2c1,inactive
11,CCOC(=O)c1cc2c(=O)n3ccccc3nc2n(Cc2ccco2)/c1=N/C(=O)c1ccccc1OC,inactive
12,CCN(CC)S(=O)(=O)c1ccc(C(=O)OCCN2C(=O)c3cccc4c(N5CCOCC5)ccc(c34)C2=O)cc1,inactive
13,CS(=O)(=O)c1ncc(Cl)c(C(=O)Nc2ccc(N3CCOCC3)cc2)n1,25.1 µM (active)
14,O=C(NCc1ccncc1)c1ccc(NS(=O)(=O)c2ccc(F)cc2)cc1,inactive
15,CCOC(=O)Cc1cnc(NC(=O)CSc2nc(C)c(CC)c(O)n2)s1,inactive
16,O=C(CSc1nnc(NC(=O)c2ccccc2[N+](=O)[O-])s1)NC1CCCC1,inactive
17,O=C(NCCN1CCOCC1)c1cc2c(=O)n3ccccc3nc2n1Cc1ccccc1,inactive
18,Cc1ccc(C(C)(C)C)cc1S(=O)(=O)N1CC(=O)Nc2ccccc21,inactive
19,Cc1cccn2c(=O)c3cc(C#N)/c(=N\C(=O)c4cccnc4)n(CC4CCCO4)c3nc12 (configuration not stated),inactive
20,C#CCOc1ccc(C2C3=C(CC(C)(C)CC3=O)N(CC(=O)O)C3=C2C(=O)CC(C)(C)C3)cc1,inactive
21,CCc1nnc(NC(=O)c2ccc(S(=O)(=O)N(CCOC)CCOC)cc2)s1,inactive
22,COc1ccc(CCNC(=O)C(=O)NCC2OCCN2S(=O)(=O)c2ccc(OC)c(OC)c2)cc1 (configuration not stated),inactive
23,CCCCN(C)Cc1cc(=O)oc2cc3c(cc12)CCCC3,inactive
24,CC[C@H](CO)Oc1cc(NCc2ccc(Cl)c(Cl)c2)c2ncn(C(C)C)c2c1,35.5 µM (active)
